# Assays:
# [1] = target: Serine/threonine-protein kinase 24 (Homo sapiens) (UniProt Q9Y6E0); details: at 1 µM
# [2] = target: Serine/threonine-protein kinase 24 (Homo sapiens) (UniProt Q9Y6E0); details: at 10 µM
# [3] = target: T1, Serine/threonine-protein kinase Nek11 (Homo sapiens) (UniProt Q8NG66); details: at 1 µM
# T1 sequence (whole entry): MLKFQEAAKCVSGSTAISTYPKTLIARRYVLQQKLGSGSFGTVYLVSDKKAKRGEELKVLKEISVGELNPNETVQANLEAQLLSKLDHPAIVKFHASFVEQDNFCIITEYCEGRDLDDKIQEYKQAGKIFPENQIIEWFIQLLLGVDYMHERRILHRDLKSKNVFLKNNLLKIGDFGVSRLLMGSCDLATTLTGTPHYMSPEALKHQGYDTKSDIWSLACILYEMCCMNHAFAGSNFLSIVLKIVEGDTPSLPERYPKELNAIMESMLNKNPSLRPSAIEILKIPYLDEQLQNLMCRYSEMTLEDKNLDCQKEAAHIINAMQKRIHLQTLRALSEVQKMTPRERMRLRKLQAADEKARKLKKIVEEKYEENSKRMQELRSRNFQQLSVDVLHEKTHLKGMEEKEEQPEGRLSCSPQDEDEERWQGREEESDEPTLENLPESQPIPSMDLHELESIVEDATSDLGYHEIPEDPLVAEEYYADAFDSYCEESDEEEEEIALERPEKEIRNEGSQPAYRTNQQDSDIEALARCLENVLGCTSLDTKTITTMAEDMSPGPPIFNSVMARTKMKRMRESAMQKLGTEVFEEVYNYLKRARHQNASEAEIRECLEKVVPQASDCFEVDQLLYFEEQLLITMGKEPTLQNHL
# [4] = target: T1, Serine/threonine-protein kinase Nek11 (Homo sapiens); details: at 10 µM
# [5] = target: T2, Serine/threonine-protein kinase Nek2 (Homo sapiens) (UniProt P51955); details: at 1 µM
# T2 sequence (whole entry): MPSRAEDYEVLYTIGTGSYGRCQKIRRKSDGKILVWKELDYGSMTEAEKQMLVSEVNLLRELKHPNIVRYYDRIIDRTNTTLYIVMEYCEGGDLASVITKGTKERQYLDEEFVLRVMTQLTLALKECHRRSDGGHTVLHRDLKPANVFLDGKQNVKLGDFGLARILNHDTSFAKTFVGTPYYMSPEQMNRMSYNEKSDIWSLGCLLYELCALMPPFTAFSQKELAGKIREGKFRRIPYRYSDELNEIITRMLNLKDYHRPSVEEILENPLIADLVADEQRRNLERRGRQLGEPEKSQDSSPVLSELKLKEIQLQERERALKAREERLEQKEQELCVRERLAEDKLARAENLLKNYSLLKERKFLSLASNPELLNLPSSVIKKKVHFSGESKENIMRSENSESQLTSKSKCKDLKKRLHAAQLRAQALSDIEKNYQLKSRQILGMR
# [6] = target: T2, Serine/threonine-protein kinase Nek2 (Homo sapiens); details: at 10 µM
# [7] = target: T3, Serine/threonine-protein kinase Nek3 (Homo sapiens) (UniProt P51956); details: at 1 µM
# T3 sequence (whole entry): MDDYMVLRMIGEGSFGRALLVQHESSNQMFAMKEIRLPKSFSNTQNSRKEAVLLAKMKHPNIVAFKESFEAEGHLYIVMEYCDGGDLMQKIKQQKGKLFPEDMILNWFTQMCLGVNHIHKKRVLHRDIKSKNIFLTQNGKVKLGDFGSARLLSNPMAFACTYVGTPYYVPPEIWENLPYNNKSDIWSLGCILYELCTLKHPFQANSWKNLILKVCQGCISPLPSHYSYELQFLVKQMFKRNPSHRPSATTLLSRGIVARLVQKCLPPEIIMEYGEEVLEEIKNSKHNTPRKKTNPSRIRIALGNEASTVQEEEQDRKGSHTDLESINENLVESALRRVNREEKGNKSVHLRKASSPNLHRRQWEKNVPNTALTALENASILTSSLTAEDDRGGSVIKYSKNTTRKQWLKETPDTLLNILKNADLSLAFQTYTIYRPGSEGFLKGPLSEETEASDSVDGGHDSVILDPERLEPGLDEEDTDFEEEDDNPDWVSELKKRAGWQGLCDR
# [8] = target: T3, Serine/threonine-protein kinase Nek3 (Homo sapiens); details: at 10 µM
# [9] = target: Serine/threonine-protein kinase tousled-like 2 (Homo sapiens) (UniProt Q86UE8); details: at 1 µM
# [10] = target: Serine/threonine-protein kinase tousled-like 2 (Homo sapiens) (UniProt Q86UE8); details: at 10 µM
# [11] = target: MAP kinase-interacting serine/threonine-protein kinase 2 (Homo sapiens) (UniProt Q9HBH9); details: at 1 µM
# [12] = target: MAP kinase-interacting serine/threonine-protein kinase 2 (Homo sapiens) (UniProt Q9HBH9); details: at 10 µM
# [13] = target: T4, Tyrosine-protein kinase Mer (Homo sapiens) (UniProt Q12866); details: at 1 µM
# T4 sequence (whole entry): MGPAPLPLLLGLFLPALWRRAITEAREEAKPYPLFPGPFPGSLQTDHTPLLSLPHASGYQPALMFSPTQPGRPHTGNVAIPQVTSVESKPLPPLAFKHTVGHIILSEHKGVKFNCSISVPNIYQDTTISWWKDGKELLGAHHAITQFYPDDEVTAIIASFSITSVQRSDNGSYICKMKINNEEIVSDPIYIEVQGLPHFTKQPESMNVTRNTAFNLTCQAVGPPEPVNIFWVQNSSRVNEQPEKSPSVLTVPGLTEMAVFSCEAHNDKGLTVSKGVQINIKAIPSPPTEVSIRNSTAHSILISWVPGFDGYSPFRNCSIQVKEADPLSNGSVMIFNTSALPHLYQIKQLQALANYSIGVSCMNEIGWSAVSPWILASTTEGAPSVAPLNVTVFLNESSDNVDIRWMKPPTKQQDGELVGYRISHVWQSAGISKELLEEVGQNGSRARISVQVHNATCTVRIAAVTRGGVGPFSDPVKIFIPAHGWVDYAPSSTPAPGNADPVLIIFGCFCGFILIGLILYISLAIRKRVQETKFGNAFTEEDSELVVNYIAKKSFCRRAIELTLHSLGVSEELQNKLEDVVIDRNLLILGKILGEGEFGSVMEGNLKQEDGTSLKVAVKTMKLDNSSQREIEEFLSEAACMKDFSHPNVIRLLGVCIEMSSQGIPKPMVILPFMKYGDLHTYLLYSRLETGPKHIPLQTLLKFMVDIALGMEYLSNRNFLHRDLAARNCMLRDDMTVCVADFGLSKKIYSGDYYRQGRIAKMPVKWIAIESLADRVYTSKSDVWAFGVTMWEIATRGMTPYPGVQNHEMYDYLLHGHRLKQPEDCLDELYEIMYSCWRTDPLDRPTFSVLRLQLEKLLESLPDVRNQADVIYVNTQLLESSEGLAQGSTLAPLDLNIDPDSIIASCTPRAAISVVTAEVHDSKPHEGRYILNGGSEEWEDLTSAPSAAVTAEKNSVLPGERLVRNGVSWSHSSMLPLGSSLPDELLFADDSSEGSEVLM
# [14] = target: T4, Tyrosine-protein kinase Mer (Homo sapiens); details: at 10 µM
# [15] = target: Hepatocyte growth factor receptor (Homo sapiens) (UniProt P08581); details: at 1 µM
# [16] = target: Hepatocyte growth factor receptor (Homo sapiens) (UniProt P08581); details: at 10 µM
# [17] = target: T5, Muscle, skeletal receptor tyrosine-protein kinase (Homo sapiens) (UniProt O15146); details: at 10 µM
# T5 sequence (whole entry): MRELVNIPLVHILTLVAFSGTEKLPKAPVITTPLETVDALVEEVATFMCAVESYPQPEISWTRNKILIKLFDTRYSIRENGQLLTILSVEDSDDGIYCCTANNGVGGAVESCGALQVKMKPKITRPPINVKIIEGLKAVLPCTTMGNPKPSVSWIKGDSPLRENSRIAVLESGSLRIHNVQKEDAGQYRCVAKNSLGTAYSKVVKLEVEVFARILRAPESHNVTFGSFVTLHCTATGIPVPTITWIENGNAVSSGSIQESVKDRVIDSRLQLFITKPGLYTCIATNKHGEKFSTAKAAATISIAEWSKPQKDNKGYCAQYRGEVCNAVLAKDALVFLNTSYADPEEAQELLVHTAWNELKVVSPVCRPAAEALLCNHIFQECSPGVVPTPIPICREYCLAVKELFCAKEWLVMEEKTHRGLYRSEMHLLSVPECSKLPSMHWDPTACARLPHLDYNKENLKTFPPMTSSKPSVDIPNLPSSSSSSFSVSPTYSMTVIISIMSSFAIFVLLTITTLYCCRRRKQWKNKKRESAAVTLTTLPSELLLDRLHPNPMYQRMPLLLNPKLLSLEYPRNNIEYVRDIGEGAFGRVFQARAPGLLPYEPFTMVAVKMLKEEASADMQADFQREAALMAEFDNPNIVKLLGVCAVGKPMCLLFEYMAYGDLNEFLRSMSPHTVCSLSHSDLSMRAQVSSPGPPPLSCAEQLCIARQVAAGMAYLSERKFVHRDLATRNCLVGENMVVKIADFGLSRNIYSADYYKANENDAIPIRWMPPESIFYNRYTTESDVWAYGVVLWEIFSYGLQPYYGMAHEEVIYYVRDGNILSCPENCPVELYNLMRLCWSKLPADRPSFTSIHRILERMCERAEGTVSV
# [18] = target: T5, Muscle, skeletal receptor tyrosine-protein kinase (Homo sapiens); details: at 1 µM
# [19] = target: T6, Serine/threonine-protein kinase 3 (Homo sapiens) (UniProt Q13188); details: at 1 µM
# T6 sequence (whole entry): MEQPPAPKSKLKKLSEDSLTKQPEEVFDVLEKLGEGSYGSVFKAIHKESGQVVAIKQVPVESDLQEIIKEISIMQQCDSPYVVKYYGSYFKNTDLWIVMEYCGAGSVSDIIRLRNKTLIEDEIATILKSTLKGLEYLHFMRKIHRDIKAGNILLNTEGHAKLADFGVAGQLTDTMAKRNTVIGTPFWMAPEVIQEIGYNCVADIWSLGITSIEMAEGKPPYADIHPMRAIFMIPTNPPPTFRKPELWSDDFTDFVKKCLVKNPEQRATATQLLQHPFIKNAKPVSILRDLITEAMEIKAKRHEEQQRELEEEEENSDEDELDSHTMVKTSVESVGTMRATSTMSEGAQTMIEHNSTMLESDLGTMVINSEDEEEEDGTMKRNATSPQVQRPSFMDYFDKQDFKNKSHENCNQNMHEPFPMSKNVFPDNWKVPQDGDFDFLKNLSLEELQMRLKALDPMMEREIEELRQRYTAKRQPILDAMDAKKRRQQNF
# [20] = target: T6, Serine/threonine-protein kinase 3 (Homo sapiens); details: at 10 µM
# Chain of Serine/threonine-protein kinase tousled-like 2 (Homo sapiens) (Q86UE8 whole entry, looked up): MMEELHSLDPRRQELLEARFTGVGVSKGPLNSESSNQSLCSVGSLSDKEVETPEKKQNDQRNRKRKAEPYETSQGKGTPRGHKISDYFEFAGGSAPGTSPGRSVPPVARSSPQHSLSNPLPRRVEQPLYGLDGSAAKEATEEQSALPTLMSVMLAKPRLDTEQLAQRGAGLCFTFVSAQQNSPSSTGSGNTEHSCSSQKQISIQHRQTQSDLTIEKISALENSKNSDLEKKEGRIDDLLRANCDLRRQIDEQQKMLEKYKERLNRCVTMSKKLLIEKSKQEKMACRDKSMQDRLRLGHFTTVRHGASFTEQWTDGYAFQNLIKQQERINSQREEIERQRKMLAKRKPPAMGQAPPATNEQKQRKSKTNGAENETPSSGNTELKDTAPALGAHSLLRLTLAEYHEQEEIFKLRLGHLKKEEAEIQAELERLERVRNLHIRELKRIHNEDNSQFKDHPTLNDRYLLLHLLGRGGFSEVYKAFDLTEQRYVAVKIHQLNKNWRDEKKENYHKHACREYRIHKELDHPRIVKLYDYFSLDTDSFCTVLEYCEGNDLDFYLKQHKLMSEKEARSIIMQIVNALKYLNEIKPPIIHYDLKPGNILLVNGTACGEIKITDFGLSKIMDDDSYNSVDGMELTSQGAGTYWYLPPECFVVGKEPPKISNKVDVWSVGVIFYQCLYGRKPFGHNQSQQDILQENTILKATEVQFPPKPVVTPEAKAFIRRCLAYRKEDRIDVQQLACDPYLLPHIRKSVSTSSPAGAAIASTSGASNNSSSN
# Chain of Hepatocyte growth factor receptor (Homo sapiens) (P08581 whole entry): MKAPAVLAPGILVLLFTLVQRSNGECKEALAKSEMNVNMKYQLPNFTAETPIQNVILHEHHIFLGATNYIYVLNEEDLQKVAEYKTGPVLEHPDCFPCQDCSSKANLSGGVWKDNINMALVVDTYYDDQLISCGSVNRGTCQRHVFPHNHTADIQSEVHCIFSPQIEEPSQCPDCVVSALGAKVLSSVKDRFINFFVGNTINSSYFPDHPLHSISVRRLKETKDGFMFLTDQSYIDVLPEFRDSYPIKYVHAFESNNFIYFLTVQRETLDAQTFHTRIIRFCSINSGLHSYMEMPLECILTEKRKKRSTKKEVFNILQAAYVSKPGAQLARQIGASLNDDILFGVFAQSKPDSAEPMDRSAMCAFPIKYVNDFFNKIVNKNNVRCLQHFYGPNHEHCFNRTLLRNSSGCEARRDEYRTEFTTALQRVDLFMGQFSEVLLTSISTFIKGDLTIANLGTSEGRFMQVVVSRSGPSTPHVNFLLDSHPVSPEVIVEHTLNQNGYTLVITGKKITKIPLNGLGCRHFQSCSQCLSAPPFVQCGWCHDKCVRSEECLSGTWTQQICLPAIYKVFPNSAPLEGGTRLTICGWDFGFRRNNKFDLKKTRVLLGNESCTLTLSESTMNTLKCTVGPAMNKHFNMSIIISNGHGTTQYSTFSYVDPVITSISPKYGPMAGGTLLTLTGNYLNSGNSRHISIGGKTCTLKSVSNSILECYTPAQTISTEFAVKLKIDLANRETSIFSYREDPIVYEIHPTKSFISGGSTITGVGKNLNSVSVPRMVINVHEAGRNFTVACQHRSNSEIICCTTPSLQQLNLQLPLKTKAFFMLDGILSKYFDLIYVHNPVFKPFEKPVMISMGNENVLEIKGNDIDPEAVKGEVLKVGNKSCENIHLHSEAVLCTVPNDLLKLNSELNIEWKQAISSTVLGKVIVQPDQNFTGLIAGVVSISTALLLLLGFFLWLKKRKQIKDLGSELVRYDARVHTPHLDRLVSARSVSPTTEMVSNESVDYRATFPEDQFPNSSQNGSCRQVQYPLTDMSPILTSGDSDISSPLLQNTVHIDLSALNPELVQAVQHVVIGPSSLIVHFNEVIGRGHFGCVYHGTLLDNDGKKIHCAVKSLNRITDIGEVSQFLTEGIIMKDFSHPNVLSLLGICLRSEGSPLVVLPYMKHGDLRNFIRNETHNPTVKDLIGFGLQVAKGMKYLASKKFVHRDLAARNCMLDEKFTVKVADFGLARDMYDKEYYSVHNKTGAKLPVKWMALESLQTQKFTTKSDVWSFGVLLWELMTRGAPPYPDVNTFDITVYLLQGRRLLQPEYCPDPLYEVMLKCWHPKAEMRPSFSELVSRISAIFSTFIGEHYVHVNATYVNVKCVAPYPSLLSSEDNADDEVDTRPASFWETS
# Chain of MAP kinase-interacting serine/threonine-protein kinase 2 (Homo sapiens) (Q9HBH9 whole entry, looked up): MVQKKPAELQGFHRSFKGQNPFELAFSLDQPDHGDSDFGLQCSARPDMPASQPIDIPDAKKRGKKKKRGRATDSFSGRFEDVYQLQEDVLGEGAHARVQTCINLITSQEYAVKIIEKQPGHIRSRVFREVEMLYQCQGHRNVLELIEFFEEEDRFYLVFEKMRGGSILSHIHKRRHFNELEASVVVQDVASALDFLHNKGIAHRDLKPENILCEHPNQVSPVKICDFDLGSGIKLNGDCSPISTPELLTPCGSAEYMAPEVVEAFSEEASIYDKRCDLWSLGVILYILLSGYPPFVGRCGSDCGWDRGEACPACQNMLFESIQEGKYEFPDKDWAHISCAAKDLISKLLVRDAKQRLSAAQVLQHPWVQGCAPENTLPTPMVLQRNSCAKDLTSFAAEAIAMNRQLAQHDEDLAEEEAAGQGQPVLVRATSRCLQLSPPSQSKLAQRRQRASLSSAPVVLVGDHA
# Chain of Serine/threonine-protein kinase 24 (Homo sapiens) (Q9Y6E0 whole entry, looked up): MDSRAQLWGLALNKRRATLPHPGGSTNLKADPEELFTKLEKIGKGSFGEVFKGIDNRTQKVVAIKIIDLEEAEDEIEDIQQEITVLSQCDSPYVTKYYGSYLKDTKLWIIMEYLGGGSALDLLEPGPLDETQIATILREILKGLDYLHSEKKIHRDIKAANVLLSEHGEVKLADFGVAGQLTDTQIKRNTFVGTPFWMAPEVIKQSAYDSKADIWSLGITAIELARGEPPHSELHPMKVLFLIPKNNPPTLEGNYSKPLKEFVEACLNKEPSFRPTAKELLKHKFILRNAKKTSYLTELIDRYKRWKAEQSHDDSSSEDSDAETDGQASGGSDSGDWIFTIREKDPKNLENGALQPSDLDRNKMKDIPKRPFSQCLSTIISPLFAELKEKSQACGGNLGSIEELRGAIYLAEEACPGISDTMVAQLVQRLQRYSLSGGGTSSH
compound,measurement,setting,value
NC(=O)c1ccc(-c2nc(-c3ccc4c(c3)OCCO4)c(-c3ccccn3)[nH]2)cc1,residual activity,[1],91%
same,residual activity,[2],82%
same,residual activity,[3],57%
same,residual activity,[4],65%
same,residual activity,[5],95%
same,residual activity,[6],91%
same,residual activity,[7],85%
same,residual activity,[8],93%
same,residual activity,[9],91%
same,residual activity,[10],87%
COc1ccc(-c2cnc3c(-c4ccsc4)cnn3c2)cc1,residual activity,[1],67%
same,residual activity,[2],81%
same,residual activity,[11],95%
same,residual activity,[12],87%
Cc1cc(C)c(/C=C2\C(=O)Nc3ccccc32)[nH]1,residual activity,[2],72%
same,residual activity,[13],4%
same,residual activity,[14],2%
same,residual activity,[15],101%
same,residual activity,[16],98%
same,residual activity,[17],12%
same,residual activity,[4],98%
same,residual activity,[8],106%
same,residual activity,[9],105%
same,residual activity,[10],62%
O=c1cc(N2CCOCC2)oc2c1ccc1ccccc12,residual activity,[1],70%
same,residual activity,[2],82%
same,residual activity,[13],105%
same,residual activity,[14],83%
same,residual activity,[16],133%
same,residual activity,[11],100%
same,residual activity,[12],93%
same,residual activity,[18],100%
same,residual activity,[17],87%
same,residual activity,[3],98%
same,residual activity,[4],75%
same,residual activity,[5],79%
same,residual activity,[6],84%
same,residual activity,[8],79%
same,residual activity,[9],101%
same,residual activity,[10],92%
O=c1cc(N2CCOCC2)oc2c(-c3ccccc3)cccc12,residual activity,[1],59%
same,residual activity,[2],55%
same,residual activity,[5],81%
CN([C@@H](Cc1ccc(OS(=O)(=O)c2cccc3cnccc23)cc1)C(=O)N1CCN(c2ccccc2)CC1)S(=O)(=O)c1cccc2cnccc12,residual activity,[19],99%
same,residual activity,[15],85%
same,residual activity,[16],114%
same,residual activity,[18],115%
same,residual activity,[7],99%
same,residual activity,[8],99%
O=C(c1ccccc1)c1ccc(N2CCOCC2)cc1O,residual activity,[20],95%
same,residual activity,[1],86%
same,residual activity,[2],68%
same,residual activity,[14],85%
same,residual activity,[15],86%
same,residual activity,[16],66%
same,residual activity,[12],80%
same,residual activity,[17],86%
same,residual activity,[3],89%
same,residual activity,[5],90%
NCCNc1ncc(C(N)=O)c(Nc2cccc(C(F)(F)F)c2)n1,residual activity,[20],77%
same,residual activity,[2],63%
same,residual activity,[13],80%
same,residual activity,[14],26%
same,residual activity,[18],107%
same,residual activity,[17],75%
same,residual activity,[3],71%
same,residual activity,[4],80%
same,residual activity,[7],106%
same,residual activity,[8],78%
O=c1c(-c2ccc(F)cc2)c(-c2ccncc2)[nH]n1-c1ccc(Cl)cc1,residual activity,[2],79%
same,residual activity,[15],67%
same,residual activity,[16],28%
same,residual activity,[3],81%
same,residual activity,[4],78%
COc1ccc2c(c1)c(C1=C(c3c[nH]c4ccccc34)C(=O)NC1=O)cn2CCCN(C)C,residual activity,[1],21%
same,residual activity,[2],5%
same,residual activity,[13],81%
same,residual activity,[14],10%
same,residual activity,[15],111%
same,residual activity,[11],105%
same,residual activity,[12],82%
same,residual activity,[18],96%
same,residual activity,[17],65%
same,residual activity,[3],50%
same,residual activity,[4],48%
same,residual activity,[5],76%
same,residual activity,[9],21%
same,residual activity,[10],2%
CC(C)(C)n1nc(Cc2cccc3ccccc23)c2c(N)ncnc21,residual activity,[19],91%
same,residual activity,[20],29%
same,residual activity,[2],32%
same,residual activity,[15],128%
same,residual activity,[16],73%
same,residual activity,[11],113%
same,residual activity,[12],98%
same,residual activity,[18],121%
same,residual activity,[17],76%
same,residual activity,[3],91%
same,residual activity,[4],82%
same,residual activity,[5],78%
same,residual activity,[6],97%
same,residual activity,[7],108%
same,residual activity,[8],105%
same,residual activity,[9],104%
same,residual activity,[10],97%
